The sample as a whole holds a higher share of hits than the screen did.
FECH block: human FECH heme synthesis enzyme inhibition | P22830 | purified FECH, Ni-mesoporphyrin absorbance 550 nm | calls only at 10 µM (by protocol) | 20,000 tested, 3.3% active | AID 1671448;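 active = enzyme reaction rate more than 3 SD below the solvent-only control wells on the same plate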;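 also: lower slope than DMSO wells means FECH inhibition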
Target sequence (P22830 whole entry, looked up): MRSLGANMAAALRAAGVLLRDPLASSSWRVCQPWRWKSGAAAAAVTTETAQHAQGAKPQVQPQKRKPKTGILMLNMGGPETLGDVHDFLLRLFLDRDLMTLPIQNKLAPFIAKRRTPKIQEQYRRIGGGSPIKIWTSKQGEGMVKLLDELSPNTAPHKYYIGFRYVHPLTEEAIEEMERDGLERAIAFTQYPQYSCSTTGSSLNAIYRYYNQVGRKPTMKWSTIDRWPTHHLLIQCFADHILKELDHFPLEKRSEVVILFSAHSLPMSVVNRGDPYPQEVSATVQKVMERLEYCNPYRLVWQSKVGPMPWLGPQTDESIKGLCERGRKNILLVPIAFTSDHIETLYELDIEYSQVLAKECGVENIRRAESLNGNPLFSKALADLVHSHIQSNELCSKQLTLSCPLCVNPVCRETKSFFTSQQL
* hit, by the source's call; i = inactive; + = active, no number.

SMILES | FECH block
Cc1cc(C)cc(NC(=O)NCCn2c(-c3ccncc3)nc3cccnc32)c1 | i
Cc1ccc(CN(C)C(=O)c2ccc(-n3cnnc3)cc2)o1 | i
O=S(=O)(NCc1ccccc1)N1CCN(C2CCSCC2)CC1 | i
CCc1cc(Sc2ccccc2NC(=O)C2CC2)n2nc(C)nc2n1 | i
Cc1cc(C)n(-c2cc(Nc3ccc(Cl)cc3)ncn2)n1 | i
Cc1ccc(C(=O)NCC2CCN(Cc3nc4ccccc4[nH]3)C2)cn1 (configuration not stated) | i
CCOc1ccc(S(=O)(=O)N2CCN(c3nc(C)cc(N4CCCC4)n3)CC2)cc1 | i
CCOc1c(Nc2cc(C)cc(C)c2)c(=O)c1=O | i
Cc1cc(Nc2ccc(OC(=O)c3ccccc3)cc2)n2nc(-c3cccnc3)nc2n1 | i
CSc1ccc(CNC(=O)c2nc(N3CCCC3)c3oc4ccccc4c3n2)cc1 | i
CCc1ccc(CN2CCC3(CCCN(C(=O)CCSC)C3)C2)nc1 (configuration not stated) | i
C=CCN(C(=O)c1cc(C)nc2cc(C)ccc12)C1CCS(=O)(=O)C1 (configuration not stated) | i
CCN1C(SCC(=O)Nc2ccccc2F)=NS(=O)(=O)c2ccccc21 | +
O=C1CCCc2occ(C(=O)N3[C@H]4CCNC[C@@H]3CC4)c21 | i
Cc1ccc(Nc2cc(C)nc(N3CCN(S(=O)(=O)c4ccc(C)cc4)CC3)n2)cc1 | i
Fc1ccccc1CCn1ccnc1-c1cnc(N2CCCC2)nc1 | i
CCCc1cc(=O)n2[nH]c(CNc3ccc(C)c(Cl)c3)nc2n1 | +
Cc1cc(N2CCCN(C(=O)CSc3ncccn3)CC2)ccn1 | i
CCCc1cc(=O)n2[nH]c(CNc3ccccc3Cl)nc2n1 | i
COc1cc(C(=O)N2CCNCC2C(=O)NCc2ccccn2)ccn1 (configuration not stated) | i
COc1ccc(OC)c(Nc2c(-c3ccc4c(c3)CCCC4)c(=O)c2=O)c1 | i
CC[C@H]1CN(C(=O)c2cnc(N3CCN(C)CC3)nc2C)CC[C@@]1(C)O | i
CCc1cc(C(=O)NCc2cc(C)cc3c(C)c(CC)[nH]c23)n(C)n1 | +
Cc1ccc(Nc2c(-c3ccc4c(c3)CCCC4)c(=O)c2=O)c(Cl)c1 | i
Cc1ccc2cc(C3(O)CCN(C(=O)COc4cccnc4)CC3)ccc2n1 | i
SMILES | FECH block
COc1ccc(C2C=C(c3ccccc3)Nc3nc(NC(=O)c4ccccc4)nn32)cc1 (configuration not stated) | i
Cc1noc(C)c1CCn1c(=O)c2cnc(-c3cccs3)nc2n(C)c1=O | i
CCN1C(SCc2ccc(N3CCCC3=O)cc2)=NS(=O)(=O)c2ccccc21 | +
Cc1cnc(C)c(N2CCN(Cc3c(CO)cnc(C)c3O)CC2)n1 | i
CCn1c(C2CCCN(S(=O)(=O)N3CCCC3)C2)n[nH]c1=O (configuration not stated) | i
CN(CC(=O)Nc1ccc(-c2ccno2)cc1)S(=O)(=O)c1ccc(C(=O)N2CCOCC2)s1 | i
COc1ccccc1NCc1nc2nc3c(c(=O)n2[nH]1)CCC3 | i
Cc1cccc(N2CCN(CCNC(=O)C3CCCN3c3nnc(N4CCCC4=O)s3)CC2)c1C (configuration not stated) | i
CCOC(=O)[C@@H]1C[C@@H]1c1[nH]cnc1-c1ccccc1 | i
CCOc1ccccc1C(=O)Nc1ccccc1Sc1c(CC)c(C)nc2ncnn12 | i
CCCc1cc(=O)n2[nH]c(CNc3cccc(C)c3C)nc2n1 | +
Cc1cc(S(=O)(=O)NCc2n[nH]c(Cc3ccccc3)n2)ccc1F | i
CCOCCCNC(=O)c1ccc(CN2C(=O)CCn3nc(-c4cccc(Cl)c4)cc32)cc1 | i
COc1ccccc1Oc1ncccc1CNC(=O)Nc1c(C)noc1C | i
COc1ccc(CC(=O)NCCn2c(-c3ccccc3)nc3cccnc32)c(Cl)c1 | i
CN(Cc1cccc(C(=O)Nc2nccs2)c1)Cc1cnccn1 | +
O=S(=O)(NCc1ccccc1)Nc1ccccc1OCC1CCCO1 (configuration not stated) | i
O=C(Nc1nc2n(n1)C(c1ccccc1)C=C(c1ccc(Cl)cc1)N2)c1ccc(Cl)cc1 (configuration not stated) | i
CCC(C(=O)Nc1ccc(Nc2nc(C)cc(Nc3ccc(C)cc3)n2)cc1)c1ccccc1 (configuration not stated) | i
Cc1ccc(C)c(NS(=O)(=O)c2ccc(N)c(S(N)(=O)=O)c2)c1 | +
Cc1ccc(S(=O)(=O)N(CCOc2ccccc2)c2nc3nc(C)c(Cl)c(C)n3n2)cc1 | i
O=C(CSc1cc(N2CCCCC2)ncn1)Nc1ccc2c(c1)OCCO2 | i
Cc1cc(C)n(CCCC(=O)N2CCC3(CC2)c2ccccc2[C@@H](N)[C@@H]3O)n1 | i
Cc1ccc(NCc2cc(=O)n3[nH]c(NCc4ccccc4)nc3n2)cc1 | i
O=C(NCCCN1CCN(C2CCCCC2)CC1)C1CCCN1c1nnc(N2CCCC2=O)s1 (configuration not stated) | +
SMILES | FECH block
O=C(NC1CC(=O)N(c2ccccc2)C1)C1CCCC1 (configuration not stated) | i
Cc1cccc(NS(=O)(=O)c2ccc(N)c(S(N)(=O)=O)c2)c1 | i
Cc1nc(N2CC[C@@H](N3CCOCC3)[C@H](O)C2)cc(-n2cccn2)n1 | i
O=c1cc(CNc2ccc(Br)cc2)nc2nc(NCc3ccc(F)cc3)[nH]n12 | i
CCc1ccccc1NCc1nc2nc(C)c(Cc3ccc(Cl)cc3)c(=O)n2[nH]1 | +
CCOC(=O)c1cc2ccsc2n1C(CC)C(=O)N1CCOCC1 (configuration not stated) | i
COc1ccc(C(=O)N(Cc2nc3nc(C)cc(C)n3n2)c2cccc(C)c2)cc1OC | i
CCc1cc(N2CCCn3nc(C(=O)NC4CC4)cc3C2)nc(N2CCCC2)n1 | i
Cc1cnc2c(C(=O)N3CCCC(OCc4ccccn4)C3)cnn2c1 (configuration not stated) | i
COc1ccc(C)cc1NC(=O)CN1C(=O)CC(c2ccc(Br)s2)=Nc2ccccc21 | i
COc1ccc(OCC(=O)Nc2cccc(OCc3cc(=O)n4cc(Cl)ccc4n3)c2)cc1 | i
CCCc1ccc(S(=O)(=O)NCc2nc3cccnc3n2C)cc1 | +
CCc1cccc(C)c1NC(=O)c1nc2ccccc2n(C)c1=O | i
Cc1cc(C)c2ncn(CCC(C)O)c(=O)c2c1 (configuration not stated) | i
CN(CCC(C)(C)O)Cc1cccc(Cl)c1F | +
CCOC(=O)CCc1c(C)nc2nc(CNc3cccc(Cl)c3)[nH]n2c1=O | +
O=C(NCCn1c(-c2ccncc2)nc2cccnc21)c1ccc(F)cc1 | i
Cc1cccc(N(Cc2nc3nc(C)cc(C)n3n2)C(=O)c2cccc(Cl)c2)c1 | +
O=c1cc(CN2CCCCC2)nc2nc(NCc3ccccc3)[nH]n12 | i
COc1ccc(OC)c(NC(=O)CN2CCN(Cc3ccccc3C)S2(=O)=O)c1 | i
CCOc1ccc(Nc2nc(N3CCOCC3)nc3c2cnn3-c2ccccc2)cc1 | i
COc1ccc(NC(=O)CN2C(=O)CN(C)C(=O)c3ccccc32)cc1Cl | i
CCCN1CCN(CCNC(=O)C2CCN(c3ccc(-c4cccs4)nn3)CC2)CC1 | i
Cc1ccc(N2CCCS2(=O)=O)cc1NC(=O)c1ccc(Br)o1 | i
O=C(Nc1nc2n(n1)C(c1ccc(Cl)cc1)C=C(c1ccccc1)N2)c1cccnc1 (configuration not stated) | +
SMILES | FECH block
O=C(Nc1nc2n(n1)C(c1ccc(Cl)cc1)C=C(c1ccccc1)N2)c1ccc(F)cc1 (configuration not stated) | i
Cc1ccc(N2C(=O)N(Cc3cc(F)cc(F)c3)c3ccccc3S2(=O)=O)cc1 | +
Cc1cccc(C)c1NCc1cc(=O)n2[nH]c(-c3ccc(C(C)(C)C)cc3)nc2n1 | +
CCN(CCN(C)C)c1ncc(NS(=O)(=O)c2cc(C)cc(C)c2)cc1C(=O)O | i
CN1CC(=O)N(CC(=O)Nc2ccc(F)c(F)c2)c2ccccc2C1=O | i
O=c1c2c(nc3nc(CNc4cccc(Cl)c4)[nH]n13)CCC2 | +

Assay outcomes (PubChem BioAssay)
